# According to PubChem BioAssay:
# Activity calls are given as the source filed them. Unless noted, how the calls were made is not given here.
# Tests used:
# [1] = system: Wnt5a (protein binding on small-molecule microarray); experiment: Wnt5a binders on small-molecule microarray, primary screen, biophysical, 635/667 nm fluorescence (AID 1142); conditions: 635 nm fluorescence, higher = more signal;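 further: fluorescence read at 667 nm with signal to noise per printed feature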
# [2] = cell viability in Huh7 cells, primary screen, cytotoxicity control for HCV replication inhibitor project, CellTiter-Glo luminescence, basal, 48 h (AID 1143); conditions: Huh7 HCV replicon, higher = more signal, called active from +8 up or from −8 down;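 further: Huh7 hepatoma cells carrying a hepatitis C replication reporter with no stimulus; test concentration not given here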
# [3] = P. aeruginosa biofilm formation inhibitors, primary screen, PAO1 strain, BacTiter-Glo luminescence, LB-PBS (AID 1144); conditions: 12 h, higher = more signal
# [4] = CREB reporter modulators without forskolin, primary screen, cell-based, PC12, CRE-LacZ reporter, unstimulated (AID 1145); conditions: no forskolin, luminescence, 4.5 h, higher = more signal, called active from +8 up or from −8 down
# [5] = CREB reporter modulators under forskolin, primary screen, cell-based, PC12, CRE-LacZ reporter, forskolin-stimulated (AID 1146); conditions: luminescence, 4.5 h, higher = more signal, called active from +8 up or from −8 down;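 further: PC12 cells with 6xCRE LacZ reporter stimulated by forskolin 10 µM; beta-galactosidase reporter signal reflecting CREB driven transcription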
# [6] = molecular target: Streptavidin (Streptomyces avidinii) (UniProt P22629); experiment: streptavidin binders on small-molecule microarray, primary screen, artefact control for SMM compound annotation, biophysical, 635/667 nm fluorescence (AID 1147); conditions: streptavidin binding, higher = more signal;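 further: signal reflects streptavidin binding to arrayed compounds as a control protein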
# Chain of Streptavidin (Streptomyces avidinii) (P22629 whole entry, looked up): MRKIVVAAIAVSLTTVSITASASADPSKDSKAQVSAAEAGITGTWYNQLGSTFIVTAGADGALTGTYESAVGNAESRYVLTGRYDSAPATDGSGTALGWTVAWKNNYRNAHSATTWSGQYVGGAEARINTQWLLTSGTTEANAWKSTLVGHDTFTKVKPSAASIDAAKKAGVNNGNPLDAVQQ
# [7] = small-molecule binders of probe aInhba, primary screen, biochemical, small-molecule microarray, 635/667 nm fluorescence (AID 1148); conditions: higher = more signal;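 further: score merges 667nm spot fluorescence with signal-to-noise for antibody binding to printed compounds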
# Torsin-1A (Homo sapiens) [8] = molecular target: Torsin-1A (Homo sapiens) (UniProt O14656); experiment: torsin A binders from cell lysate, primary screen, small-molecule microarray, wild-type, 635/667 nm (AID 1149); conditions: COS7 hTOR1A-WT lysate, 635 nm fluorescence, higher = more signal
# Chain of Torsin-1A (Homo sapiens) (O14656 whole entry, looked up): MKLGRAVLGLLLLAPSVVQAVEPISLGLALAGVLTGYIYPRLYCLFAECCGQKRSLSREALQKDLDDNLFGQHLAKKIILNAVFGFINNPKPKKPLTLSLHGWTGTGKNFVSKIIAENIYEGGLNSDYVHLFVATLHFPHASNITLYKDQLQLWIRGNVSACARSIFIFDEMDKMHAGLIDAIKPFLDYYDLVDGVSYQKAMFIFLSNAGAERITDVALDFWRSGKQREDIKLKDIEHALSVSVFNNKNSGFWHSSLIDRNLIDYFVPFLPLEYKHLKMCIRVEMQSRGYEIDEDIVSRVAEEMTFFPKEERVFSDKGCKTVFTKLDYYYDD
# Torsin-1A (Homo sapiens) [9] = molecular target: Torsin-1A (Homo sapiens) (UniProt O14656); experiment: small-molecule binders of mutant TOR1A in lysate, primary screen, cell lysate, small-molecule microarray, COS7 lysate, 635/667 nm fluorescence (AID 1150); conditions: COS7 hTOR1A mutant lysate, 635 nm fluorescence, higher = more signal;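 further: score pools 667 nm emission and signal to noise measuring lysate protein binding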
# [10] = system: Sonic hedgehog protein (Shh); experiment: small-molecule binders of Shh protein, primary screen, biochemical, small-molecule microarray, 635/667 nm fluorescence (AID 1151); conditions: small-molecule microarray binding, 635 nm fluorescence; higher = more signal;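 further: Shh protein binding to compounds spotted on small-molecule microarray slides; score combines spot fluorescence intensity with signal-to-noise across triplicate slides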
# [11] = E. coli DRC41 culture turbidity changes, primary screen, E. coli filamentation inducer project, strain DRC41, OD650, 48 h (AID 1152);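 further: E. coli MC1000 strain DRC41 lacking acrAB efflux pump and sulA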; conditions: E. coli DRC41 (acrAB sulA), higher = more signal, called active from +8 up or from −8 down
# [12] = small-molecule binders of probe aLefty1, primary screen, biochemical, small-molecule microarray, 635/667 nm fluorescence (AID 1153); conditions: higher = more signal;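 further: score merges spot fluorescence with signal-to-noise ratio from the scanned slide images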
# [13] = PSAC antagonists in infected red cells, primary screen, cell-based, P. falciparum Indochina, OD700, 1 h (AID 1154); conditions: P. falciparum Indochina infected RBC osmotic lysis, higher = more signal, called active from +8 up or from −8 down
# [14] = PSAC antagonists in infected red cells, primary screen, cell-based, P. falciparum Indochina, OD700, 2 h (AID 1155);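 further: lysis reports solute entry through the parasite surface anion channel PSAC; channel blockers reduce lysis of infected cells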; conditions: P. falciparum Indochina infected erythrocytes, osmotic lysis OD700; higher = more signal, called active from +8 up or from −8 down
# [15] = osmotic lysis modulators in infected erythrocytes, primary screen, PSAC antagonist project, cell-based, P. falciparum Indochina, OD700, 3 h (AID 1156); conditions: higher = more signal, called active from +8 up or from −8 down
# [16] = PSAC antagonists in infected red cells, primary screen, cell-based, P. falciparum Indochina, OD700, 18 h (AID 1157); conditions: P. falciparum Indochina infected erythrocytes, osmotic lysis OD700, 18 h; higher = more signal, called active from +8 up or from −8 down
# [17] = modulators of S6 phosphorylation in cells, primary screen, cell-based, A549, cytoblot, luminescence, serum-stimulated (AID 1158); conditions: A549 phospho-S6 cytoblot, 5 h, higher = more signal;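 further: serum-stimulated A549 lung adenocarcinoma cells; signal is phosphorylated S6 detected by cytoblot immunostaining with HRP secondary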
# [18] = molecular target: NADPH oxidase 2 (Homo sapiens) (UniProt P04839); experiment: NOX2-dependent H2O2 signal modulators, primary screen, NOX inhibitor project, cell-based, HEK293-NOX2, PMA-stimulated, Amplex Red fluorescence (AID 1159); conditions: 45 min, higher = more signal, called active from +8 up or from −8 down; further: test concentration not given here
# Chain of NADPH oxidase 2 (Homo sapiens) (P04839 whole entry, looked up): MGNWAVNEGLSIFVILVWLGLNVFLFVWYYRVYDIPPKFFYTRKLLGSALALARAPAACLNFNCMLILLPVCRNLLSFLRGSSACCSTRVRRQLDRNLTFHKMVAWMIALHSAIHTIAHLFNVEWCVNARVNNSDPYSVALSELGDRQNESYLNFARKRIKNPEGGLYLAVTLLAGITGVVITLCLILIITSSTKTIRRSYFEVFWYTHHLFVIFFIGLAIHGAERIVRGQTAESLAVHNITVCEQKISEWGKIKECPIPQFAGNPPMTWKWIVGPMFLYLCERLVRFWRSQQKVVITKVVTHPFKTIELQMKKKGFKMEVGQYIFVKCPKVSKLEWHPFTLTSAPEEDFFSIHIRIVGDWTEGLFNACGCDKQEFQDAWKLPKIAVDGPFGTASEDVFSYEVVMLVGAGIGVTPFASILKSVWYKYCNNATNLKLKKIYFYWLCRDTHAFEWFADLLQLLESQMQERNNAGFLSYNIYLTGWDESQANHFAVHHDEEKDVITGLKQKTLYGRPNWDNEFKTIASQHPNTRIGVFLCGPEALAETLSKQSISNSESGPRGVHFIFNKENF
# [19] = molecular target: NADPH oxidase 4 (Homo sapiens) (UniProt Q9NPH5); experiment: NOX4-dependent H2O2 signal modulators, primary screen, NOX inhibitor project, cell-based, HEK293-NOX4, tetracycline-induced, Amplex Red fluorescence (AID 1160); conditions: 45 min, higher = more signal, called active from +8 up or from −8 down
# Chain of NADPH oxidase 4 (Homo sapiens) (Q9NPH5 whole entry, looked up): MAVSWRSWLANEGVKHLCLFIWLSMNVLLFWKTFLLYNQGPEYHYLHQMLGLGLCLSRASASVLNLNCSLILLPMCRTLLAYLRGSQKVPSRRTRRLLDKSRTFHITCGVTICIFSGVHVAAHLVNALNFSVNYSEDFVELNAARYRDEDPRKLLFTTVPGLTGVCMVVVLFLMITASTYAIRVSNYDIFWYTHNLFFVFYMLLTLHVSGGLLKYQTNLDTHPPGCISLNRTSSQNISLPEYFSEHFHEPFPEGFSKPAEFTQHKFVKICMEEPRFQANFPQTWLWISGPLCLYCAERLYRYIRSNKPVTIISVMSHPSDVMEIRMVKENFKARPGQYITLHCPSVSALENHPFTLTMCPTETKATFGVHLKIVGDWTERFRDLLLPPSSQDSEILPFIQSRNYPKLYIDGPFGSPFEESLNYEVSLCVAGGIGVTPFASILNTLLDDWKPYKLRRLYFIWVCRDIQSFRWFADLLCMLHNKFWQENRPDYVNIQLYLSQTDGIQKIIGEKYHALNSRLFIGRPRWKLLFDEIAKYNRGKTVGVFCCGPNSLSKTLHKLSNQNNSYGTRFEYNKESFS
# [20] = molecular target: NADPH oxidase 5 (Homo sapiens) (UniProt Q96PH1); experiment: NOX5-dependent H2O2 signal modulators, primary screen, NOX inhibitor project, cell-based, HEK293-NOX5, Amplex Red fluorescence (AID 1161); conditions: HEK293-NOX5, ionomycin, 45 min, higher = more signal
# Chain of NADPH oxidase 5 (Homo sapiens) (Q96PH1 whole entry, looked up): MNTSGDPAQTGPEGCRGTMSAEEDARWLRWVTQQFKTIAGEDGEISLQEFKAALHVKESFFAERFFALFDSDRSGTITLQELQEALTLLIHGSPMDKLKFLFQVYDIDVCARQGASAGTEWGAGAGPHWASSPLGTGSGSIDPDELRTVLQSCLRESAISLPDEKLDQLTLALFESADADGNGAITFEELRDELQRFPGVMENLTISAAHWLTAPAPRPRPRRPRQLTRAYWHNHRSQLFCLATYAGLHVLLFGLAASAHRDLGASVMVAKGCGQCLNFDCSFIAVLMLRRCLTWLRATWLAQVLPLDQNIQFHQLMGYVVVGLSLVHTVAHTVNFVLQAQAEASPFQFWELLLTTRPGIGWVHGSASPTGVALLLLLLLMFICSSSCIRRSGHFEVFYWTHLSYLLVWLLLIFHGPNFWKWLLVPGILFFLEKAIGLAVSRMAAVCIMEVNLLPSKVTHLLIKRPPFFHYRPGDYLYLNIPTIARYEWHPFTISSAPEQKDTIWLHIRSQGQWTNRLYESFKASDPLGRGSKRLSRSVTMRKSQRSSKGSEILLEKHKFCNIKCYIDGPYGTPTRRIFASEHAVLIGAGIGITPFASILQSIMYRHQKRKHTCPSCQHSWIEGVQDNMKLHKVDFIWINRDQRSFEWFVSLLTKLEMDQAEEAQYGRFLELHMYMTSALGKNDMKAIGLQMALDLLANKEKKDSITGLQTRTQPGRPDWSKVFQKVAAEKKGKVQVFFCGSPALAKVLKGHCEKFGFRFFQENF
SMILES,composite z-score [1],z-score [2],z-score [3],z-score [4],z-score [5],composite z-score [6],composite z-score [7],composite z-score (Torsin-1A (Homo sapiens) [8]),composite z-score (Torsin-1A (Homo sapiens) [9]),composite z-score [10],z-score [11],composite z-score [12],z-score [13],z-score [14],z-score [15],z-score [16],z-score [17],z-score [18],z-score [19],z-score [20]
COCCCNC(=O)[C@@H]1c2ccccc2C(=O)N(CC23CC4CC(CC(C4)C2)C3)[C@H]1c1ccc(CO)cc1,1.01,-4.78 (inactive),-0.689 (inactive),-0.0259 (inactive),-1.07 (inactive),-0.269,0.266,0.306,0.262,1.03,-0.162 (inactive),0.276,4.59 (inactive),-0.14 (inactive),3.38 (inactive),-0.877 (inactive),2.61,-1.24 (inactive),-2.34 (inactive),-4.2
CC(=O)NCCCC[C@@H]1NC(=O)[C@H]2C[C@@H](C(=O)NCCCCCCN(C)C)[C@@H](c3ccc(O)cc3)N2C1=O,0.124,-0.0718 (inactive),-0.181 (inactive),0.281 (inactive),0.403 (inactive),1.36,1.12,1.6,1.21,1.79,-0.233 (inactive),0.538,1.32 (inactive),0.461 (inactive),1.92 (inactive),0.0071 (inactive),0.144,-0.768 (inactive),-1.51 (inactive),-0.479
CC1=C([C@H](O)CCc2ccccc2)[C@H](CO)[C@@H]2C(=O)N(Cc3ccccc3)C(=O)[C@@H]2C1,0.079,-0.932 (inactive),-1.43 (inactive),0.851 (inactive),-0.425 (inactive),0.925,-0.0451,-0.0669,0.279,0.256,1.85 (inactive),-0.147,5.86 (inactive),0.759 (inactive),0.695 (inactive),0.5 (inactive),0.663,-0.0572 (inactive),0.16 (inactive),-0.798
CC[C@@H]1C=C(C(=O)O)[C@H](c2ccccc2)N1S(=O)(=O)c1ccc([N+](=O)[O-])cc1,-0.0781,-0.979 (inactive),-0.667 (inactive),-0.873 (inactive),0.403 (inactive),0.698,-0.128,0.802,0.717,-0.335,-3.21 (inactive),-0.405,1.3 (inactive),1.01 (inactive),0.751 (inactive),1.15 (inactive),-0.37,0.325 (inactive),-0.0428 (inactive),-0.526
O=C1C2C=CC(C(O)C(c3ccccc3)c3ccccc3)N(Nc3ccc([N+](=O)[O-])cc3)C2C(=O)N1c1ccccc1 (stereo not given),0.528,-0.664 (inactive),-1.81 (inactive),-0.433 (inactive),0.384 (inactive),1.13,0.0183,0.738,0.871,0.762,-0.344 (inactive),0.442,5.98 (inactive),1.73 (inactive),-0.186 (inactive),1.29 (inactive),-0.606,0.128 (inactive),-1.06 (inactive),-0.097
COc1ccc([Si](C)(C)[C@@H]2[C@@H](CCO)O[C@]3(C(=O)N(Cc4ccc(NC(=O)[C@H](C)O)cc4)c4ccccc43)[C@H]2C)cc1,0.186,-8.04 (active),-0.261 (inactive),18.4 (active),-1.12 (inactive),0.458,-0.0471,0.504,0.392,0.599,1.12 (inactive),0.0378,31.4 (active),27.1 (active),1.58 (inactive),2.46 (inactive),0.597,0.535 (inactive),1.26 (inactive),0.648
O=C1O[C@H](c2ccccc2)[C@H](c2ccccc2)N2[C@H]1[C@@H](C(=O)NC[C@H](O)c1ccccc1)[C@]1(C(=O)Nc3ccc(C#CC4(O)CCCCCC4)cc31)[C@H]2c1ccc(OCCO)cc1,0.288,-5.26 (inactive),-0.37 (inactive),-0.231 (inactive),-0.581 (inactive),0.463,0.0082,0.127,0.644,0.756,3.02 (inactive),0.0811,3.64 (inactive),-0.0068 (inactive),0.226 (inactive),-1.03 (inactive),2.78,2.48 (inactive),0.0727 (inactive),0.139
O=C1C[C@@](C(=O)NCCN2CCOCC2)(c2ccc([N+](=O)[O-])cc2)[C@@H](c2ccc(CO)cc2)N1C1CCCCC1,0.25,0.204 (inactive),0.82 (inactive),0.351 (inactive),-0.303 (inactive),0.316,0.196,0.143,0.555,0.452,1.21 (inactive),-0.154,2.02 (inactive),0.834 (inactive),3.08 (inactive),-0.137 (inactive),-0.371,0.768 (inactive),0.947 (inactive),0.24
CCc1cccc(NC(=O)O[C@H]2[C@H](OC(=O)Nc3ccccc3)[C@@H](OC(=O)Nc3ccccc3)[C@@H](OC)O[C@@H]2CO)c1,0.73,-5.6 (inactive),-0.944 (inactive),0.344 (inactive),-1.9 (inactive),0.39,0.0785,2.73,0.896,1.72,0.172 (inactive),0.424,5.28 (inactive),1.13 (inactive),-0.298 (inactive),0.667 (inactive),0.211,-6.71 (inactive),-1.24 (inactive),-2.35
C[N+](C)(C)CCCCNC(=O)[C@H]1C[C@H]2C(=O)NCC(=O)N2[C@H]1c1cccc(OCCO)c1,0.668,0.148 (inactive),-0.722 (inactive),0.419 (inactive),-0.153 (inactive),0.0924,-0.0044,1.21,0.961,2.17,-0.184 (inactive),0.223,2.81 (inactive),-0.0646 (inactive),-2.28 (inactive),-0.0179 (inactive),0.0455,-1.21 (inactive),0.0245 (inactive),0.259
CCCNC(=O)[C@@H]1c2ccccc2C(=O)N(C2CCCCC2)[C@H]1c1ccc(CO)cc1,0.15,-0.64 (inactive),-0.255 (inactive),-0.062 (inactive),-0.224 (inactive),0.573,0.0589,-0.244,0.0805,0.573,-0.401 (inactive),0.14,11 (active),0.867 (inactive),1.06 (inactive),0.72 (inactive),-0.326,0.747 (inactive),-0.201 (inactive),-1.24
COC(=O)c1ccc(C#CC(NP(=O)(c2ccccc2)c2ccccc2)c2ccccc2)cc1 (stereo not given),-0.0176,-0.351 (inactive),0.107 (inactive),-0.372 (inactive),1.24 (inactive),2.13,0.103,-0.497,-0.199,0.918,-0.817 (inactive),0.0312,10.2 (active),1.16 (inactive),1.04 (inactive),0.936 (inactive),0.806,0.00908 (inactive),-0.556 (inactive),-4.46
COc1ccc([C@H]2C[C@H]3C(Br)=C[C@]2(OC)C(=O)[C@]32CO2)cc1,-0.225,0.147 (inactive),-0.64 (inactive),0.586 (inactive),2.58 (inactive),-0.0817,-0.128,0.806,-0.278,-0.038,-0.882 (inactive),-0.0536,0.262 (inactive),0.0516 (inactive),-0.29 (inactive),-0.21 (inactive),-0.242,0.0866 (inactive),0.295 (inactive),-0.292
C=C[C@H](OC)[C@@H](OC(=O)Nc1ccc(SC)cc1)c1ccc(O)c(F)c1,0.418,-0.731 (inactive),-0.782 (inactive),5.83 (inactive),-0.362 (inactive),-0.174,-0.0695,0.373,0.23,1.6,0.738 (inactive),0.0043,25.5 (active),8.06 (active),1.83 (inactive),-0.016 (inactive),0.461,-2.96 (inactive),-1.66 (inactive),-1.06
CCOC(=O)C1=CC[C@@H](c2ccccc2)N(S(=O)(=O)c2ccc(C)cc2)[C@H]1C,0.532,-4.32 (inactive),0.165 (inactive),-0.0137 (inactive),-0.664 (inactive),1.85,-0.153,1.41,1.25,0.747,-1.29 (inactive),0.0668,3.28 (inactive),1.03 (inactive),-0.392 (inactive),0.215 (inactive),-0.343,0.21 (inactive),-0.291 (inactive),0.0997
[N-]=[N+]=NCc1ccccc1[C@H]1OC(c2ccc(OCCCO)cc2)=N[C@@]1(Cc1ccccc1N=[N+]=[N-])C(=O)NCc1ccccc1,0.928,-3.99 (inactive),-0.358 (inactive),1.74 (inactive),-0.676 (inactive),0.303,0.671,0.22,0.681,0.033,-0.258 (inactive),0.195,28.3 (active),20.5 (active),1.96 (inactive),1.99 (inactive),-0.0679,-0.627 (inactive),0.522 (inactive),-0.56
O=C(N1CCCCC1)[C@@]1(CCS(=O)(=O)c2ccccc2)N=C(c2ccc(OCCCO)cc2)O[C@H]1c1ccccc1,1.31,-5.06 (inactive),-0.725 (inactive),0.909 (inactive),-0.516 (inactive),-0.123,-0.0112,1.06,0.623,-0.442,0.646 (inactive),0.347,30.1 (active),24.2 (active),2.17 (inactive),4.24 (inactive),2.24,-4.27 (inactive),0.156 (inactive),-4.84
